{
  "source": "the supplement of paper PMC12632987",
  "binders": {"B1": {"name": "FBXL12_hotspot_77_92 (protein)", "chain": "MSHLEIVVSQPATPPERREEALARARHTARYAAEIARGAKERQPELRITLVVRSEADPETTRALVRILAETAKELGVELVVEVAPENEAVAREVLAELGL"}, "B2": {"name": "FBXL12_hotspot_69_87 (protein)", "chain": "EFTVIVRDVSVEYALALAEAALERAEEALAAGDREAFLRLARVALAAIENILEEDPERALELAERLAELLERADDPRFEPLLERARELIERARRLLEERR"}, "B3": {"name": "FBXL12_hotspot_77_91 (protein)", "chain": "MKTVTIRVSFPAVPPEEAEALRERALRAMETALEIARGLKAAHPDVKIVIVLRIEGNPEVAREVAERAVREAHELGIEFRDESAPEVRAAAEALLAALAA"}, "B4": {"name": "FBXL12_hotspot_69_88 (protein)", "chain": "MIEVRVSESSVEYALELGRAAVEKLEEAVKNGDWETAERLVDLIISIAEAIAELRPEEAIELLERAAKILKKDDSEKAKELLEKVEKKIKELKKKAKELK"}, "B5": {"name": "FBXL12_hotspot_109_5 (protein)", "chain": "MTVLLVARATTPEAARRTGETALAIARGLRAAGHEVIAVIVTLEEAREIAEATAAELRALGAEVRLRTAATPEEVERAYAELRAEALARLDAREAAAAAA"}, "B6": {"name": "GBRAPL2_0_7190 (protein)", "chain": "YEEELEEISKLPIEEFAERGVELVERAVADPSLSLEELEELALRVIRLLYEKVKEEKTEEAEDIYVEAADRIAAILAAVDPRLAAYVATEAGSLLYEWES"}, "B7": {"name": "FBXL12_hotspot_78_93 (protein)", "chain": "MRTLVISIPAFVSPDAAARARGIAYQAAAAIEALRAGWEVVISHADTPEAKRAALTILERAVAETGDEARIRSEEGRGAREILAELRAALAAEDEAAAAA"}, "B8": {"name": "FBXL12_hotspot_69_89 (protein)", "chain": "MIEVRASESSIEYVKELAESALKLAKKALKEKDLETLLKLAEILISAAREIAKYEPEYALELLKELLKLLKEAKTEEAEKAAKEAEKAIKEIKKLIEERK"}, "B9": {"name": "FBXL12_hotspot_78_94 (protein)", "chain": "MRKLVITIPEPVTPDEEARRRGVEYQAQAAIEALKAGWEVVISHADTPEAKRAALEILEKAVAETGDKEKIKSADGKNADEMLAELKAELAEEEARRAAA"}, "B10": {"name": "FBXL12_hotspot_69_90 (protein)", "chain": "MIEVKASKESVDYVAELMKSALELAKKYLKEGDYENLLKAAEILIGAARAIKEYKPEEAAKLLEELIKVLKEAGTPEAKELAKEAEKVLEEIKKIIKERE"}, "B11": {"name": "FBXL12_hotspot_78_95 (protein)", "chain": "MRVLRIVIPADLPPDPEQRQRGIEYQAQAAIEAVRAGWEVVIEAADTPEAKRAALEILRRTLAETGDPERIRSPEGENAREILARLEAELAAEEAAAAAA"}, "B12": {"name": "FBXL12_hotspot_81_96 (protein)", "chain": "ATRELRITLQFTADDTEEEIIRRGRYHLELMYEAAKAGWEIASVTLDEAALEKSLTPERQALARRVTAILQEAAAEFRAARDAPDSVFDAILAEALARLA"}, "B13": {"name": "GBRAPL2_0_7188 (protein)", "chain": "VEERIKEAEKLSIEEASKKFIEIIKEVVEDPSYSLEEIEEIALRIMKALTKIVKKENTEEAEKIYAETADKIREILSKVDPNIANYIETEAYSELLEIEE"}, "B14": {"name": "GBRAPL2_0_7189 (protein)", "chain": "LEERLEAARELSIEEAAEELLRLIREAVEDPSFSLEEIEELARRAVEVLVEIVRRENTEEAEEIAAETADEMREILLEIDPNLAADVETEFYSELLEIEE"}, "B15": {"name": "GBRAPL2_0_7187 (protein)", "chain": "YRKEIEEAKKLSIEEAAEKFIKLVKEAVEDPSFSKEEIEELALEIVDTLVEIVKKENTEEAEDIYAETIREIREILEKVDPNLAAYVETEGFSKLLEIEE"}, "B16": {"name": "FBXL12_hotspot_109_6 (protein)", "chain": "MRVILSALGTEPELAERTFEATVTIAEGLLAAGHEVRVVLVAVEENREVAEAAAARLRALGAEVRLVVEETPEAAREAHERLLAEAEEELDREEEERERA"}},
  "key": {"FBXL12, Q9NXK8": {"molecular_target": "T1, FBXL12, Q9NXK8", "T1 chain": "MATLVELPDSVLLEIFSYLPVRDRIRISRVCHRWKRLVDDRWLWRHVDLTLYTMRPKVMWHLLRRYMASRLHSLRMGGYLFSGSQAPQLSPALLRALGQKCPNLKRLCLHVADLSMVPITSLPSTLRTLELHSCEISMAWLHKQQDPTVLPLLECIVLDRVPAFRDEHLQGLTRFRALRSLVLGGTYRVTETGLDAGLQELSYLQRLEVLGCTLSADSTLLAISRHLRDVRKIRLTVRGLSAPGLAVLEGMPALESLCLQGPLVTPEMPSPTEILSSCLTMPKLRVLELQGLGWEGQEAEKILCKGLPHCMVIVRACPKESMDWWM", "test": "median log2 fold change of GCK-ALFA target abundance (FLAG IP / Myc IP barcode read proportion) (log2 ratio); higher = target protein stabilised (more abundant)", "conditions": "target protein: 3xFLAG-MCP-GCK-ALFA reporter; HEK293 landing pad (RPLP)", "outline": "(§1)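 The readout is target abundance, the per-binder median log2 ratio of FLAG to Myc barcode read proportions. It came from HEK293 landing-pad cells carrying a recombined ALFA-nanobody-fused binder library, induced with 2 μg mL^−1 doxycycline and transfected with a plasmid for a FLAG-tagged target and a Myc-tagged standard. After 48 h, lysates were immunoprecipitated with anti-FLAG and anti-Myc, and circular RNA barcodes were reverse transcribed, amplified and sequenced. Each barcode needed a proportion of at least 10^−7 in both replicates and each binder at least 3 barcodes per replicate, a pseudocount of 10^−6 was added, and the replicates were pooled.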"}, "GABARAPL2, P60520": {"molecular_target": "GABARAPL2, P60520", "sequence (P60520 whole entry, the tested form may be a part)": "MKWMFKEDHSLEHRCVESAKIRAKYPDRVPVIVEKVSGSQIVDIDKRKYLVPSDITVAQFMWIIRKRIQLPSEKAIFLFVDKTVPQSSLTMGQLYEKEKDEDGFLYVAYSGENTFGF", "test": "median log2 fold change of GCK-ALFA target abundance (FLAG IP / Myc IP barcode read proportion) (log2 ratio); each designed protein is fused to an ALFA-tag nanobody in HEK293 cells to bring the named protein to FLAG-tagged glucokinase (GCK); Myc marks an untargeted standard; higher = target protein stabilised (more abundant)", "conditions": "target protein: 3xFLAG-MCP-GCK-ALFA reporter; HEK293 landing pad (RPLP)", "outline": "as §1"}},
  "data": [
    {"binder": "B1", "values": [
      {"measurement": "median log2 fold change", "setting": "FBXL12, Q9NXK8", "result": 0.051}
    ]},
    {"binder": "B2", "values": [
      {"measurement": "median log2 fold change", "setting": "FBXL12, Q9NXK8", "result": -0.369}
    ]},
    {"binder": "B3", "values": [
      {"measurement": "median log2 fold change", "setting": "FBXL12, Q9NXK8", "result": -0.734}
    ]},
    {"binder": "B4", "values": [
      {"measurement": "median log2 fold change", "setting": "FBXL12, Q9NXK8", "result": -0.107}
    ]},
    {"binder": "B5", "values": [
      {"measurement": "median log2 fold change", "setting": "FBXL12, Q9NXK8", "result": -0.531}
    ]},
    {"binder": "B6", "values": [
      {"measurement": "median log2 fold change", "setting": "GABARAPL2, P60520", "result": -0.38}
    ]},
    {"binder": "B7", "values": [
      {"measurement": "median log2 fold change", "setting": "FBXL12, Q9NXK8", "result": -0.726}
    ]},
    {"binder": "B8", "values": [
      {"measurement": "median log2 fold change", "setting": "FBXL12, Q9NXK8", "result": 0.238}
    ]},
    {"binder": "B9", "values": [
      {"measurement": "median log2 fold change", "setting": "FBXL12, Q9NXK8", "result": 0.319}
    ]},
    {"binder": "B10", "values": [
      {"measurement": "median log2 fold change", "setting": "FBXL12, Q9NXK8", "result": -0.0708}
    ]},
    {"binder": "B11", "values": [
      {"measurement": "median log2 fold change", "setting": "FBXL12, Q9NXK8", "result": -0.49}
    ]},
    {"binder": "B12", "values": [
      {"measurement": "median log2 fold change", "setting": "FBXL12, Q9NXK8", "result": 0.19}
    ]},
    {"binder": "B13", "values": [
      {"measurement": "median log2 fold change", "setting": "GABARAPL2, P60520", "result": -0.00159}
    ]},
    {"binder": "B14", "values": [
      {"measurement": "median log2 fold change", "setting": "GABARAPL2, P60520", "result": -0.521}
    ]},
    {"binder": "B15", "values": [
      {"measurement": "median log2 fold change", "setting": "GABARAPL2, P60520", "result": 0.0199}
    ]},
    {"binder": "B16", "values": [
      {"measurement": "median log2 fold change", "setting": "FBXL12, Q9NXK8", "result": 0.11}
    ]}
  ]
}
